# High-throughput results as filed in PubChem.
# Shown are actives, neighbours in structure and some others; about 2.1% of the full set was active somewhere.
# NSD2 HMT inh: blocks human histone methyltransferase NSD2 | O96028 | NSD2 peptide methylation, AlphaScreen, 120 min | inhibition, % at 12.5 µM | 310,000 tested, 0.54% active; in the data active means inhibition above about 50%
# ARNT TACC3 PPI: ARNT/TACC3 interaction disruption | inhibition, % at 9.99 µM | Q9Y6A5 | 390,000 tested, 0.66% active | AlphaScreen His-ARNT PAS-B/GST-TACC3 binding, luminescence; TACC3 fragment carries E629A point mutation;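 active means mean inhibition of replicates at least 50% and at least half of replicates each reaching 50%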;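 further: 0% = complete ARNT plus TACC3 wells and 100% = ARNT alone without TACC3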
# PfHsp90 set2: inhibits growth of yeast expressing Plasmodium falciparum Hsp90; S. cerevisiae expressing PfHsp90, BacTiter-Glo ATP, 48 h; yeast lacking PDR1 and PDR3 efflux regulators; 310,000 tested, 0.32% active; inhibition, % at 9.4 µM;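 active means every replicate shows inhibition above about 80%, whatever the replicate mean, limit read from the data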;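 further: 0% = DMSO neutral controls and 100% = 20 µM radicicol positive controls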
# Casp6 inh: blocks human caspase-6 cleavage activity; inhibition, % at 12.5 µM; 350,000 tested, 0.53% active; purified caspase-6, Z-VEID-R110 cleavage fluorescence;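 active means mean inhibition across replicates at least about 35%, with every replicate also reaching that limit, limit read from the data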;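 further: 0% = median of neutral control wells and 100% = no fluorescence left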
# Target sequence (P55212 24-179 limits assumed): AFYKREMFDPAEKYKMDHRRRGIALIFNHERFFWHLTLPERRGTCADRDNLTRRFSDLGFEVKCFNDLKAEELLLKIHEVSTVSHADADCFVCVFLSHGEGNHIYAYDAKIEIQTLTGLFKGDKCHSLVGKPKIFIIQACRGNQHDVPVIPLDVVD
# Target sequence (P55212 194-293 limits assumed): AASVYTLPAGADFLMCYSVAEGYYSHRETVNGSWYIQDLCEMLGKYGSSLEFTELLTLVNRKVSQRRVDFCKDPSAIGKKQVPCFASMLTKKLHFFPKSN
# SIRT5 inh: inhibitors of human sirtuin-5 desuccinylase; Purified SirT5, succinyl-peptide AMC, trypsin-coupled fluorescence; inhibition, % at 15 µM; 330,000 tested, 1.1% active; AID 652115; in the data active means inhibition above about 15%
# Target sequence (Q9NXA8 whole entry, looked up): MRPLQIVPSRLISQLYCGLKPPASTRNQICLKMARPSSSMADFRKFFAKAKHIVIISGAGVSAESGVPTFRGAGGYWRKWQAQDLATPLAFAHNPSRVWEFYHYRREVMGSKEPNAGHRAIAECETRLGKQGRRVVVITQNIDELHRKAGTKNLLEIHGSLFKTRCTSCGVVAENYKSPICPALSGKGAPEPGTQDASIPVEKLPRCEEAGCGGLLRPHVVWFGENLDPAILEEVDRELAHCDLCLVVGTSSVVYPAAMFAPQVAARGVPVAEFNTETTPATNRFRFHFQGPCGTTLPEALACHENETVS
# The depositor's hits bear a star; x = no result given; ! = a repeat was not active.
SMILES,NSD2 HMT inh,ARNT TACC3 PPI,PfHsp90 set2,Casp6 inh,SIRT5 inh
O=C(c1cccs1)N1CCN(c2nc3c(F)cc(F)cc3s2)CC1,-3.9,-0.1,17.8,1.5,18.3*
O=C(/C=C/c1cccs1)Nc1ccc([N+](=O)[O-])cc1,9.2,1.9,-9.1,x,x
COC(=O)c1c(NC(C)=O)sc2c1CCN(Cc1ccccc1)C2,x,-12.0,-39.7,1.1,18.0*
CN(C)c1ccc(N=Nc2nc3ccccc3n2C)cc1,x,0.8,-30.2,3.1,-1.8
Cc1cc(C(=O)N/N=C\c2cc(C(C)(C)C)ccc2O)n[nH]1,x,42.9,18.1,x,x
CO[C@H]1CN(C)C(=O)c2ccc(NC(=O)Nc3cc(Cl)cc(Cl)c3)cc2OC[C@@H](C)NC[C@@H]1C,x,27.6,x,0.3,1.4*
CC1(C(=O)NCC2CC2)C=CC2(CCCCC2)N1C(=O)c1ccccc1 (centres undefined),x,x,-17.7,0.0,-1.0
COCc1ccc(-c2c(-c3ccccc3OC)sc3cc4c(cc23)OCO4)cc1,x,-3.3,-14.5,-2.2,-3.6
N/C(=N\NS(=O)(=O)c1ccc(Cl)cc1)c1ccccn1,x,43.4*,-7.6,1.1,-4.7
CC(C)C#Cc1ccc([C@H]2[C@@H](CO)N3C(=O)CN(C(=O)c4ccccn4)C[C@@H]23)cc1,x,x,x,2.5,-0.5
COc1ccc(S(=O)(=O)Nc2ccc3c(c2)CC(=O)N([C@@H](C)CO)C[C@H](C)[C@@H](CN(C)C(=O)Nc2ccc(F)cc2)O3)cc1,x,-1.5,x,x,x
C/C=C/C=C/C(=O)N1CC2(CC(c3cccc(NC(=O)/C=C/C)c3)=NO2)C[C@@H]1C(N)=O (some centres undefined),x,0.6,8.7,3.2,x
O=C(Cn1cnc(S(=O)(=O)N2CCCC2)c1)Nc1cccc(Br)c1,-0.3,1.3,-2.2,-3.5,18.9*
O=C1CS/C(=N\N=C\c2ccco2)N1c1ccccc1,2.4,2.1,-4.5,57.3*,-5.2
CCCCNc1c([N+](=O)[O-])ncn1C,-6.5,-3.1,-9.5,1.4,1.5
COc1ccc(/C=N/NC(=S)Nc2cccc(C(=O)O)c2)cc1OC,-0.8,x,5.3,3.2,1.9
c1ccc(-n2nnnc2SCc2ccccn2)cc1,3.5,-9.1,x,x,x
CCOC(=O)c1sc(NC(=O)C2C3C=CC(C3)C2C(=O)O)nc1C (centres undefined),0.9,1.2,6.1,54.8*,1.1
O=C1CC(c2ccccc2)=NN1c1nc(-c2ccccc2)cs1,3.1,9.7,92.2*,0.2,6.4
Cc1nc(S/C(=C\c2ccc(-c3ccc(C(=O)O)c(Cl)c3)o2)C(=O)O)n[nH]1,x,11.0,-35.1,58.5*,27.6*
CC12CCC(C(=O)NCCc3ccccc3)(OC1=O)C2(C)C (centres undefined),-2.6,-6.5,-10.7,-0.9,15.1*
CCOC(=O)c1sc(N2C(=O)C(O)=C(C(=O)c3ccco3)C2c2ccco2)nc1C (centres undefined),7.7,-12.5,25.7,39.3*,4.5
CC(C)S(=O)(=O)C1=NSC2=NC(=O)/C(=C\c3ccc(-c4cccc(C(=O)O)c4)o3)C(=N)N21,17.7,-1.8,1.5,12.1,21.0*
O=C(Nc1cc(F)ccc1F)N1CC(=O)N2[C@H](CO)[C@H](c3ccc(C#CC4CCCCC4)cc3)[C@@H]2C1,x,x,x,0.6,17.2*
C=C(C)C(=O)Nc1cccc(C2=NOC3(C2)C[C@@H](C(N)=O)N(C(=O)/C(C)=C/C)C3)c1 (some centres undefined),x,-5.9,7.3,62.5*,1.9
SMILES,NSD2 HMT inh,ARNT TACC3 PPI,PfHsp90 set2,Casp6 inh,SIRT5 inh
COCCN(C[C@@H]1[C@@H](c2ccccc2)[C@@H](CO)N1C(C)=O)C(=O)c1cccnc1,x,1.5,x,-0.3,5.4
CNC[C@@H]1Oc2c(NS(=O)(=O)c3ccc(C)cc3)cccc2C(=O)N([C@H](C)CO)C[C@@H]1C,x,-1.1,x,-2.8,-4.3
CC(C)NC(=O)Nc1ccc2c(c1)C(=O)N([C@@H](C)CO)C[C@@H](C)[C@H](CN(C)CC1CCCCC1)OCCCC[C@H](C)O2,x,-4.1,x,-2.2,4.0
Cn1nc(CSc2ccccc2)c(C=O)c1Cl,-0.4,-21.8,16.5,1.7,15.1*
COC(=O)[C@]12CCCCC=C1N(Cc1ccccc1)C(=O)[C@H](CC(=O)NCC13CC4CC(CC(C4)C1)C3)C2,x,x,x,54.1*,-1.1
O=c1[nH]c(CN2CCN(S(=O)(=O)/C=C/c3ccccc3)CC2)nc2ccccc12,x,-4.6,x,0.3,15.7*
O=Cc1cccc(OC(=O)/C=C/c2ccco2)c1,2.4,8.6,14.9,87.5*,2.2
C[C@H]1CN([C@@H](C)CO)S(=O)(=O)c2ccc(/C=C/c3ccccc3)cc2O[C@@H]1CN(C)C(=O)NC1CCCCC1,x,2.9,x,1.3,29.5*
c1cnc2c(c1)ccc1cccnc12,2.3,64.7*,125.4*!,-10.2,-3.0
COC(=O)C(CC#Cc1ccc2c(c1)[C@]1(C(=O)N2)[C@H](c2ccccc2OCCO)N2[C@H](c3ccccc3)[C@H](c3ccccc3)OC(=O)[C@H]2[C@@H]1C(=O)N1CCCCCCC1)C(=O)OC,x,-16.8,x,1.7,-3.2
COc1ccc(/C=N/NC(=O)c2ccccc2O)cc1Cn1cc([N+](=O)[O-])cn1,-0.4,-1.6,4.9,1.5,-2.3
CC(C)C#Cc1ccc2c(c1)O[C@H](CN(C)Cc1ccccc1)[C@H](C)CN([C@H](C)CO)S2(=O)=O,x,6.5,x,-1.0,16.2*
Cc1ccc(-c2nc(NC(=O)CSc3cc(C)c4ccccc4n3)ns2)cc1,x,-8.7,-36.9,-2.0,-3.7
CCC(=O)OC1(C)C(=O)C2=COC(c3ccc(OC)cc3)=CC2=C(Br)C1=O (centres undefined),x,0.3,112.8*,x,x
CCOC(=O)C1=C(C)Nc2ccccc2N/C1=N\S(=O)(=O)c1cc(C(=O)O)ccc1Cl,4.8,-2.4,-7.6,36.6*,-0.4
Cc1ccc(C(=O)N/N=C\c2ccc(OC(=O)c3cccc(F)c3)cc2)cn1,-2.2,-4.1,8.0,47.4*,0.9
O=C1CC2(CCCCC2)Oc2ccccc21,x,-2.5,19.6,7.6,30.7*
NC(=N\N=Cc1ccco1)/C(N)=N/N=Cc1ccco1,1.1,62.8*,11.0,61.8*,2.1
O=C(C[C@@H]1CC[C@@H]2[C@H](COC[C@@H](O)CN2C(=O)Nc2cccc(F)c2)O1)NCc1ccccc1Cl,x,-3.2,x,9.7,-2.6
CCCNC(=O)Nc1ccc2c(c1)C(=O)N(C)C[C@H](OC)[C@H](C)CN(CCC)[C@@H](C)CO2,x,6.1,x,-0.3,0.1
O=C(O)c1ccc(N=Nc2c(O)ccc3ncccc23)cc1,x,61.9*,-23.9,33.3,11.7
C[C@H]1CN([C@@H](C)CO)C(=O)c2cc(NC(=O)CCC(F)(F)F)ccc2O[C@H]1CN(C)C,x,-4.1,x,2.2,17.0*
